KCNQ2 block – KCNQ2 (rat) channel inhibition; O88943; CHO-K1 KCNQ2, FluxOR thallium flux, 20 min; stronger effect = lower value; B-score at 10 µM; hit rate 1.1% among 310,000; AID 2156;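 active = fluorescence ratio B-score at most minus 3 library SDs, with starting brightness B-score within 2 library SDs, cut at about -5.5 in these data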
KCNQ2 enhance – enhances the rat KCNQ2 potassium channel | hit rate 0.54% among 310,000 | CHO-K1 KCNQ2, FluxOR thallium flux fluorescence; stronger effect = higher value | O88943 | B-score at 10 µM;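 active = fluorescence ratio B-score at least 3 SD of library B-scores, with initial fluorescence B-score within 3 of them, cut at about 5.3 in these data; same plate scores as AID 2156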;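 also: B-score of peak minus minimum over baseline fluorescence ratio after K+ and Tl+ stimulus; positive B-score means potentiation of KCNQ2 with more thallium influx and brighter signal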
Kir21 conf inh – confirmation of mouse Kir2.1 potassium channel inhibitors | shares compounds with KCNQ2 enhance | Kir2.1-expressing cells, FluxOR thallium flux fluorescence; stronger effect = lower value | Tl flux remaining, % of negative control (stronger effect = lower value), % at 10 µM | hit rate 41% among 2,300;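 active = Primary-screen hit whose thallium flux fell at least 3 control SD below untreated wells in both duplicates, with normal baseline fluorescence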;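 also: 0% = blank wells without stimulus and 100% = stimulated no-compound controls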
HEK293 ctr – parental HEK293 activity in Kir2.1 inhibitor counter-screen; shares compounds with KCNQ2 enhance; parental HEK293 cells, FluxOR thallium flux fluorescence; 0% = unstimulated blank wells; FluxOR signal as % of negative control (100 = no effect), % at 10 µM; hit rate 19% among 2,300; AID 2105;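 active = dye signal at least 3 control SD above or below untreated wells in both duplicates, raw fluorescence within 3, either direction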;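 also: percent is based on the flux ratio of peak minus minimum fluorescence over baseline F0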
CHO-K1 ctr – counter-screen for KCNQ2 potentiators: effect in parental CHO-K1 cells. shares compounds with KCNQ2 enhance. FluxOR thallium flux fluorescence; zero = vehicle mean+3SD, 100% = vehicle-minus-blank window. hit rate 43% among 1,200. activity increase over 3SD of controls, % at 10 µM;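 active = signal rise of at least 3 SD above the untreated control mean, in both duplicate wells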;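 also: counter screen of KCNQ2 potentiator hits so any rise reflects channel-independent effects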
KCNQ1 sel pot – selectivity of KCNQ2 potentiators: effect on human KCNQ1 | shares compounds with KCNQ2 enhance | CHO KCNQ1 stable, FluxOR thallium flux fluorescence; beyond 3SD, as % of vehicle-control signal | activation over 3SD threshold, % at 10 µM | hit rate 28% among 1,200 | AID 2283;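 active = fluorescence ratio rise of at least 3 SD of vehicle wells above their mean, in both replicate wells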;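 also: 0% = vehicle mean plus 3 SD and 100% = vehicle minus unstimulated blank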
Target sequence (P51787 whole entry, looked up): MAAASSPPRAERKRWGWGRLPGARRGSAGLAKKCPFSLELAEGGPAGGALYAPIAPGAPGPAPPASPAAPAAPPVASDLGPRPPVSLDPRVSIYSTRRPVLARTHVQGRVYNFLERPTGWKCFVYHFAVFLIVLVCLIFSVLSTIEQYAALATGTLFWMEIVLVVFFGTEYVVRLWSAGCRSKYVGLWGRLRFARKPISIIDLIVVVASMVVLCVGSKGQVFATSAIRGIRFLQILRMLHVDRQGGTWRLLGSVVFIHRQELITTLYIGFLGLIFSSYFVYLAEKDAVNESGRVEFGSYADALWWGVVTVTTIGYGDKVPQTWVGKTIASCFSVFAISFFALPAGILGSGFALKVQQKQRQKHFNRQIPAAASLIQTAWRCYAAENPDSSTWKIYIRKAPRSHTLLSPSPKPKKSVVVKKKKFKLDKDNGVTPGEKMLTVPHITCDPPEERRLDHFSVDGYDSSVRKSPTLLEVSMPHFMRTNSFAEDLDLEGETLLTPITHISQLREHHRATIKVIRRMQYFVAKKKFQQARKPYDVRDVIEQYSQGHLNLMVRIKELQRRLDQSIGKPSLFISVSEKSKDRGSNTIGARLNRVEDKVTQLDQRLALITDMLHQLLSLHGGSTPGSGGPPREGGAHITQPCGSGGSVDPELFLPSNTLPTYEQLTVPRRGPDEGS
KCNQ2 pot conf – confirmation of rat KCNQ2 potassium channel potentiators; shares compounds with KCNQ2 enhance; CHO-KCNQ2 cells, FluxOR thallium flux fluorescence; potentiation, less the hit threshold, % at 10 µM; hit rate 68% among 1,200;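 active = fluorescence ratio rising 3 SD or more over the vehicle control mean in both replicates, plus primary screen hit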;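 also: peak minus minimum thallium fluorescence divided by baseline after K/Tl stimulus; 0% = vehicle mean plus 3 SD and 100% = vehicle minus unstimulated blank difference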
Kir2-1 sel – selectivity of KCNQ2 potentiators: effect on mouse Kir2.1; hit rate 2% among 1,200; activity over 3SD threshold, % at 10 µM; HEK293 Kir2.1, FluxOR thallium flux fluorescence; shares compounds with KCNQ2 enhance;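 active = fluorescence ratio rise of at least 3 SD above the vehicle-control mean, seen in both replicates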;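 also: 0% = vehicle mean plus 3 SD and 100% = vehicle minus no-stimulus blank window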
KCNQ2 W236L pot – rat KCNQ2 W236L mutant potentiation by KCNQ2 potentiators; shares compounds with KCNQ2 enhance; CHO KCNQ2-W236L, automated patch clamp current; current increase over 3SD of negative controls (%), stronger effect = higher value, % at 25 µM; hit rate 10% among 940;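 active = current increase at least 3 SD of the untreated controls above them in both duplicate recordings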
Starred values were filed as active, the others as inactive; i = inactive; · = no result shown. This is a sample that favours compounds with a hit; in the whole collection about 1.6% have one here.

SMILES	KCNQ2 block	KCNQ2 enhance	Kir21 conf inh	HEK293 ctr	others
Cc1cc(C)c2nc(N3CCCC(C(=O)NCCCN4CCOCC4)C3)sc2c1 (stereo not given)	i	·	·	·
N#CC1=C(N)N(c2ccccc2)C(c2cccc([N+](=O)[O-])c2)C1(C#N)C#N (stereo not given)	i	·	59.0%*	72.0%*
CC1=NNC(=O)C1CC(=O)N/N=C/C=C/c1ccccc1 (stereo not given)	i	8.79*	i	i	CHO-K1 ctr=-9.5;KCNQ1 sel pot=-20.7;KCNQ2 pot conf=-14.5;Kir2-1 sel=-36.9
CC(C)CN1C(=O)/C(=C/c2cccs2)NC1=S	i	12.4*	i	321.5%*	CHO-K1 ctr=-24.5;KCNQ1 sel pot=-19.4;KCNQ2 pot conf=56.9*;Kir2-1 sel=-14.2;KCNQ2 W236L pot=i
CC(=O)Nc1ccc2c(c1)ncn2-c1ccc(C)cc1	i	0.58	·	·
CC(C)=CCCC(C)NC(=O)NC1CCCCC1 (stereo not given)	i	6.7*	i	76.0%*	CHO-K1 ctr=19.7*;KCNQ1 sel pot=48.4*;KCNQ2 pot conf=11.5*;Kir2-1 sel=-43.4;KCNQ2 W236L pot=i
CCN(CC(=O)Nc1c(F)cccc1F)C(=O)C1=COCCO1	i	2.28	·	·
COc1ccccc1NC(=O)COc1ccc2c(c1)OCO2	i	·	·	·
CCc1ccc(CN2CCCC(C(=O)Nc3ccccc3-c3ccc(OC)cc3)C2)o1 (stereo not given)	-6.14*	-6.14	i	i
CNC[C@@H](CC1CCCCC1)NC[C@H](CC(C)C)NCCc1cccc(C(F)(F)F)c1	i	·	27.5%*	i
CN(c1ccccc1)c1ccc(/C=C/[N+](=O)[O-])cc1	i	·	i	i
COC(=O)c1sccc1NC(=O)c1cc(-c2cccc(C)c2)nc2ccccc12	i	·	·	·
COC(=O)[C@@H]1CC[C@H](C)[C@@H](c2ccc(C)cc2)N1C(=O)c1ccc(/C=N/OC[C@@H](O)COCc2ccco2)cc1	i	·	·	·
COc1ccc(-c2csc(NC(=O)c3ccc(C(C)(C)C)cc3)c2C(=O)O)cc1	i	6.45*	i	i	CHO-K1 ctr=-19.5;KCNQ1 sel pot=-21.6;KCNQ2 pot conf=-9.1;Kir2-1 sel=-25.3
C=CCN1C(=O)c2ccccc2NC1c1ccc(Br)s1 (stereo not given)	i	1.22	·	·
OCCCn1c(C2CCCN2c2nc(-c3ccc(Cl)cc3)cs2)nc2cc(Cl)c(N3CCCCC3)cc21 (stereo not given)	i	8.14*	i	i	CHO-K1 ctr=13.4*;KCNQ1 sel pot=-21.1;KCNQ2 pot conf=8.9*;Kir2-1 sel=-26.3;KCNQ2 W236L pot=i
O=C(NC1CCCCCCC1)c1cc(-c2ccccn2)nc2ccccc12	i	·	·	·
O=C(Nc1nc2ccc(F)cc2s1)C1=COCCO1	i	·	·	·
COc1ccccc1CC(=O)NNC(=O)c1ccco1	i	·	·	·
O=C(/C=C/c1ccccc1)N1CCC(Cc2ccccc2)CC1	i	·	·	·
CC(C)(C)c1cc(-c2n[nH]c(=S)n2-c2ccccc2F)n[nH]1	i	5.3*	i	154.5%*	CHO-K1 ctr=-4.7;KCNQ1 sel pot=-39.1;KCNQ2 pot conf=43.9*;Kir2-1 sel=-36.4;KCNQ2 W236L pot=20.2%*
CCCCCCCCCCCCCCCC[N+](C)(C)CC	i	·	52.5%*	i
CCN(Cc1ccccc1)C(=O)CCS(=O)(=O)c1cc2c(cc1Cl)NC(=O)CO2	i	·	·	·
CCCC[C@@H]1CNC(=O)C(=O)N1CCCc1cc(OC)c(OC)c(OC)c1	i	0.48	·	·
COc1ccccc1NC(=O)CSc1nnc(C)s1	i	0.34	·	·
SMILES	KCNQ2 block	KCNQ2 enhance	Kir21 conf inh	HEK293 ctr	others
Cc1ccc(S(=O)(=O)Nc2cc(C(C)C)c(O)cc2C)cc1	i	·	34.0%*	71.0%*
CCc1nn(C(CC)C(=O)NCc2cccc(OC)c2)c(=O)c2cc3occc3n12 (stereo not given)	i	·	·	·
C/C(=N\NC(=O)c1ccccc1F)c1cccc(NC(=O)c2ccc(C)cc2)c1	i	·	·	·
CC(=O)N(Cc1cc2ccccc2[nH]c1=O)c1ccc(C)cc1	i	1.08	·	·
CNS(=O)(=O)c1cccc(C(=O)OCC(=O)/C=C2/N(C)c3ccccc3C2(C)C)c1	i	1.33	·	·
CC1CCN(C(=O)CSc2nc(C(C)C)nc3c2c(=O)n(C)c(=O)n3C)CC1	i	27*	i	i	CHO-K1 ctr=20.9*;KCNQ1 sel pot=-1.7;KCNQ2 pot conf=123.8*;Kir2-1 sel=-24.1;KCNQ2 W236L pot=i
COC(=O)C1CN(C(=O)COc2ccccc2C)c2ccccc2O1 (stereo not given)	i	·	·	·
NC(CCCCc1ccccc1)c1cccc2ccccc12 (stereo not given)	i	·	·	·
CCCn1nc([N+](=O)[O-])c(C(C#N)c2nc3ccccc3o2)c(Cl)c1=O (stereo not given)	i	·	·	·
CCCCC(C(=O)NC1CCCC1)N(C(=O)c1snc(C(N)=O)c1N)c1ccc(F)cc1 (stereo not given)	i	·	·	·
O=C(NCCc1ccccc1)c1ccc2nc(-c3ccco3)c(-c3ccco3)nc2c1	i	0.57	·	·
Cc1c(C(=O)NC2CCN(Cc3ccccc3)C2)oc2c(Cl)cccc12 (stereo not given)	i	·	i	i
CC(=O)c1c(CSc2ccccc2)oc2ccc(O)c(CN(C)C)c12	i	·	38.0%*	64.5%*
O=C(Nc1ccccc1NS(=O)(=O)c1ccc(F)cc1)C1CCC1	i	·	·	·
CCCc1ccc(OCc2ccc(C(=O)O)o2)c(OC)c1	i	0.16	·	·
COc1ccc(OC)c(NC(=O)CSc2nncc(=O)n2N)c1	i	·	·	·
COC(=O)c1cc(NC(=O)Cn2c(=O)oc3ccccc32)cc(C(=O)OC)c1	i	·	·	·
S=c1[nH]c2cc(Cl)ccc2s1	i	18.2*	i	552.5%*	CHO-K1 ctr=10.3*;KCNQ1 sel pot=-12.2;KCNQ2 pot conf=54.0*;Kir2-1 sel=2.3*;KCNQ2 W236L pot=i
O=C(Nc1ccc(F)cc1)Nc1ccccc1N1CCCCC1	i	1.47	·	·
O=c1[nH]c(C(F)(F)F)nc2ccccc12	i	0.68	·	·
CC(=O)Nc1ccc(NC(=O)c2ccccc2N(C)S(=O)(=O)c2ccc(C)cc2)cc1	i	0.02	·	·
COc1ccc(NC(=O)c2nn(C34CC5CC(CC(C5)C3)C4)cc2[N+](=O)[O-])cc1	i	0.35	·	·
Cc1ccc(N=Nc2ccc(O)c3ncccc23)cc1	i	8.3*	i	i	CHO-K1 ctr=-11.7;KCNQ1 sel pot=27.0*;KCNQ2 pot conf=13.0*;Kir2-1 sel=-35.0;KCNQ2 W236L pot=i
O=C(CCC(=O)Nc1ccccc1Cl)NN=C1CCCC1	i	1.24	·	·
COc1ccc(C(C)=O)cc1CSc1nnnn1-c1ccc(O)cc1	i	·	·	·
COC(=O)C1=C(Cn2cnc3ccccc32)NC(=O)NC1c1cc(C)ccc1C (stereo not given)	i	1.07	·	·
CCOc1cc(S(=O)(=O)NCc2ccc3c(c2)OCO3)c(C)cc1C	i	·	65.0%*	i
CC1(C)C2CC=C(/C=N/NC(=S)NCCc3ccccc3)C1C2 (stereo not given)	i	5.51*	i	i	CHO-K1 ctr=-14.8;KCNQ1 sel pot=-15.5;KCNQ2 pot conf=-18.5;Kir2-1 sel=-25.6
Cc1cc(C)n(C(=O)CNC(=O)c2cccc(F)c2)n1	i	2.33	·	·

High-throughput results as filed in PubChem BioAssay.
